The list is not random: actives were taken first. Their share in the collection is about 3.5%.
TEAD-YAP block: TEAD-YAP interaction inhibition, primary screen, TEAD-YAP interaction inhibitor project, luminescence, HEK-TIYL cells; TEAD-Gal4/YAP UAS-luciferase luminescence; inhibition, % at 9.12 µM; 1.4% of 640,000 active; in the data active = inhibition above about 32%;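 note: 0% = median of test compound wells and 100% = reference inhibitor wells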
MITF primary: MITF inhibitors, primary screen, biochemical, AlphaScreen, human; 0.91% of 650,000 active; Microphthalmia-associated transcription factor (Homo sapiens), O75030; inhibition, % at 2.6 µM; AlphaScreen MITF homodimerization, bead proximity signal; in the data active = inhibition above about 50%;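 note: 0% = vehicle wells with protein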
GPR151 activ: activators of human GPR151, primary screen, cell-based, PathHunter beta-arrestin, luminescence; PathHunter beta-arrestin GPR151 cells; 1% of 650,000 active; activation, % at 11.2 µM; G-protein coupled receptor 151 (Homo sapiens), Q8TDV0; in the data active = activation above about 4.9%;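 note: 0% = median of compound wells and 100% = cells with positive control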
Target sequence (Q8TDV0 whole entry, looked up): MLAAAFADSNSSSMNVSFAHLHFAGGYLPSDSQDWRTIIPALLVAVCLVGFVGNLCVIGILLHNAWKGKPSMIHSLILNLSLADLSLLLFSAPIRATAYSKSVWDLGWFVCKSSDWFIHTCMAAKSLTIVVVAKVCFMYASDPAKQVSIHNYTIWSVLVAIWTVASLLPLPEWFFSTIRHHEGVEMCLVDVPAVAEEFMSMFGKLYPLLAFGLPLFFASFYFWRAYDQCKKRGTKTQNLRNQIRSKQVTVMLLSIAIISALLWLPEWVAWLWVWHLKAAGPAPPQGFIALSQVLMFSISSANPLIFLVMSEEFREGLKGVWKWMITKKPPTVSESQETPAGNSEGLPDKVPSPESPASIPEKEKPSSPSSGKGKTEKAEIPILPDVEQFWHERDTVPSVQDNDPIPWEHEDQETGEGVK
FBW7 activator: FBW7 E3 ligase activators, primary screen, biochemical, AlphaScreen, human; F-box/WD repeat-containing protein 7 (Homo sapiens), Q969H0; AID 1259310, 2017; AlphaScreen FBW7–phospho-cyclin E peptide binding, activator screen; normalized activity (activation), % at 26.1 µM; 0.13% of 650,000 active; in the data active = normalized activity above about 1.9%;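 note: purified mutant Fbw7 with reduced substrate affinity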
GPR151 conf act: GPR151 activators, triplicate retest, confirmation, cell-based, PathHunter beta-arrestin, luminescence. shares compounds with GPR151 activ. GPR151 PathHunter beta-arrestin cells, 90 min; % of EA-reagent control over plate median. activation, % at 11.2 µM. 6,700 tested, under 10 active. AID 1508609, 2020;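 active = mean percent activation across replicates above the confirmation screen cutoff of 4.91%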
GPR119 ag: GPR119 activators in beta-arrestin cells, counter-screen for GPR151 activator project, cell-based, PathHunter beta-arrestin, luminescence, triplicate | shares compounds with GPR151 activ | 90 min; 0 = compound-well median, 100 = enzyme-acceptor control | activation, % at 11.2 µM | 0.3% of 6,700 active | AID 1508611, 2020;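 active = mean percent activation in the counterscreen above 29.09%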;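 note: counterscreen on off-target GPR119 to flag nonselective hits from the GPR151 activator screen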
An asterisk follows results filed as active; / = no result given.

SMILES | TEAD-YAP block | MITF primary | GPR151 activ | FBW7 activator | GPR151 conf act | GPR119 ag
CCOc1ccc(C2=NN3C(C2)c2cccc(OC)c2OC3c2ccc(F)c(F)c2)cc1 (centres undefined) | 14 | 6 | -2 | 1 | / | /
COc1cccc(C2c3c(oc4ccccc4c3=O)C(=O)N2CCO)c1 (centres undefined) | 7 | 11 | 8.0* | 0 | 0 | -8
Cn1c(=O)c2c(SCC(=O)c3ccccc3)nc(-c3ccccc3F)nc2n(C)c1=O | -9 | 1 | 1 | 0 | / | /
CCOc1cc(/C=C2\SC(=S)N(CCOC)C2=O)ccc1O | 5 | 17 | 0 | 1 | / | /
CCOC(=O)c1c(NC(=O)CCSc2nnc3ccccn23)sc2c1CCCC2 | 0 | 10 | 1 | 0 | / | /
O=C(O)CCC(=O)NCc1cccnc1 | 5 | -8 | 7.5* | 0 | 1 | 12
CC1CCN(C(=O)Cn2nc(SCc3ccccn3)nc2N)CC1 | 5 | 26 | 17* | 0 | 0 | 2
CCn1c(C(=O)O)c(CC(=O)Nc2cc(Cl)ccc2OC)c2ccccc21 | 2 | -1 | 5.4* | 0 | -1 | -11
Cn1c(COc2ccc(Cl)cc2)nnc1SCC(=O)NCC(F)(F)F | 0 | 3 | 5.1* | 0 | 2 | 4
c1ccc(SCc2nnc3n2CCCCC3)cc1 | -6 | -13 | 5.0* | 0 | 0 | -2
Cc1ccc(/C=C2/SC(=S)N(CC(=O)Nc3ccccc3O)C2=O)cc1 | -3 | 8 | 7.3* | 0 | 1 | -4
Cc1cccc(NC(=O)C2CCCN(S(=O)(=O)c3ccc4[nH]c(=O)ccc4c3)C2)n1 (centres undefined) | 3 | 6 | 5.3* | 0 | 0 | -13
O=C(Cn1cncn1)NN=C1c2ccccc2-c2ccccc21 | -5 | -3 | 5.2* | 0 | 1 | 6
CC(Oc1ccc(Br)cc1)C(=O)Nc1cccc([N+](=O)[O-])c1 (centres undefined) | -8 | 19 | 6.1* | 0 | 2 | -3
COc1cc(OC)c(NC(=O)CSc2nnc(C)s2)cc1Cl | 10 | -1 | 2 | 0 | / | /
CCCOC(=O)c1ccc(Br)c([N+](=O)[O-])c1 | 8 | -1 | 1 | 0 | / | /
CSc1nc2ccc(NC(=O)CN3C(=O)c4ccccc4C3=O)cc2s1 | -9 | -12 | 0 | 0 | / | /
CCOC(=O)N1CCN(Cc2cc(=O)oc3ccc(OC)cc23)CC1 | -23 | 12 | 14* | 0 | 0 | 1
CCCCNC(=O)C1C2C=CC3(CN(Cc4ccccc4Cl)C(=O)C13)O2 (centres undefined) | 6 | -4 | 5.7* | 0 | 0 | 13
NC(=O)c1ccc(NC(=O)CSc2nnc(Cc3cccc4ccccc34)n2N)cc1 | -4 | 2 | -1 | 0 | / | /
COC(=O)N1C(=O)c2ccccc2C1=O | 13 | 1 | 1 | 0 | / | /
Cc1ccc(N2CC(NC(=O)C3CCCC3)CC2=O)cc1C (centres undefined) | 6 | -15 | 5.5* | 0 | 1 | 6
CCn1c(=O)c2c(nc3n(C)c(C)cn23)n(C)c1=O | 22 | 6 | 8.0* | 0 | 1 | 2
COc1ccc2oc(=O)c(N(C)S(=O)(=O)c3ccc(C)cc3)cc2c1 | 2 | 15 | 5.1* | 0 | -1 | -2
CC1CN(CC(=O)NCc2nc(-c3ccccc3)n[nH]2)Cc2ccccc2O1 (centres undefined) | 6 | 1 | 0 | 0 | / | /
SMILES | TEAD-YAP block | MITF primary | GPR151 activ | FBW7 activator | GPR151 conf act | GPR119 ag
Cc1[nH]nc(SCC(=O)Nc2cc(Br)ccc2O)c1[N+](=O)[O-] | 16 | 24 | -1 | 0 | / | /
CCc1ccc(CN2CCC(C(=O)NC(C)C)CC2)cc1 | 7 | 34 | 0 | 0 | / | /
C/C(=N\NC(=O)c1ccc(N2CCCC2=O)cc1)c1ccccn1 | -1 | -14 | 9.1* | 0 | 1 | 9
Cc1ccc2nc(N3CCC(NCC(C)C)CC3)nc(C)c2c1 | 0 | -9 | 7.9* | 0 | 0 | -4
O=C(O)c1ccc(NC2=C/C(=N/S(=O)(=O)c3ccccc3)c3ccccc3C2=O)cc1 | 0 | 9 | -3 | 0 | / | /
COc1cc2ncnc(NC3CCN(Cc4ccccc4)CC3)c2cc1OC | / | / | -4 | / | / | /
COc1cc(-c2nc3sc4c(c3c(=O)[nH]2)CCCC4)ccc1OC(=O)c1ccc(Cl)cc1 | -2 | -14 | 1 | 0 | / | /
CN(C)c1ccc(CNC(C)(C)CO)cc1 | 2 | 14 | 5.1* | 1 | 1 | 3
CC1CCN(Cc2nnnn2CCCC(=O)N(C)C2CCOC2)CC1 (centres undefined) | 3 | 4 | 8.7* | 0 | -1 | -6
Cc1[nH]c2c(C)ccc(F)c2c1CCNC(=O)COc1ccc(F)cc1F | -3 | 9 | -1 | 0 | / | /
CCN1CCN(C2CCN(Cc3ccccc3C)CC2)CC1 | -3 | 14 | 0 | 0 | / | /
Cn1c(SCC(=O)Nc2ccc(Br)cc2)nnc1-c1ccc(N)cc1 | 17 | 3 | 5.3* | 0 | 1 | 8
COc1cc2c(cc1C1NC(=S)NC(C)=C1C(=O)N(C)C)CCCC2 (centres undefined) | 6 | 0 | 8.9* | 0 | 0 | -2
O=C(Nc1nc(-c2ccccc2)cs1)c1ccccc1[N+](=O)[O-] | 6 | 8 | 2 | 0 | / | /
Cc1ccc(N(CC(=O)NCCC2=CCCCC2)S(C)(=O)=O)cc1Cl | 3 | 18 | 15* | 0 | 1 | -8
Cc1ccc(NS(=O)(=O)c2ccc3c(c2)OCCN3C)cc1C | 20 | 4 | 1 | 0 | / | /
Cc1ccc(NC(=O)CN(c2ccc3c(c2)OCO3)S(C)(=O)=O)cc1Cl | -7 | 9 | 5.1* | 0 | 0 | 11
CC(C)C(=O)Nc1nnc(SCc2ccc(Cl)cc2)s1 | 3 | 3 | 5.1* | 0 | 0 | 9
O=C(Nc1ccc(N2CCOCC2)cc1)c1cccc(-n2ncc3c2CCNC3)c1 | 0 | 1 | 0 | 0 | / | /
COc1ccc(S(=O)(=O)NNC(=O)Nc2ccc(Cl)cc2)cc1 | -4 | -5 | 8.3* | 0 | 1 | 9

Screening data as filed in PubChem.
